Reference: paper PMC12820563, “FoxP3 forms a head-to-head dimer in vivo and stabilizes its multimerization on adjacent microsatellites”
Over roughly 16,000 sequences, “rpm ratio (pull-down/input)” has its median near 0.94; the highest 2% begin near 1.7. This excerpt belongs to a sample that is enriched for the highest values.

Molecular target: T1, MBP-FoxP1dN (Mus musculus, UniProt P58462 326-579)
T1 sequence: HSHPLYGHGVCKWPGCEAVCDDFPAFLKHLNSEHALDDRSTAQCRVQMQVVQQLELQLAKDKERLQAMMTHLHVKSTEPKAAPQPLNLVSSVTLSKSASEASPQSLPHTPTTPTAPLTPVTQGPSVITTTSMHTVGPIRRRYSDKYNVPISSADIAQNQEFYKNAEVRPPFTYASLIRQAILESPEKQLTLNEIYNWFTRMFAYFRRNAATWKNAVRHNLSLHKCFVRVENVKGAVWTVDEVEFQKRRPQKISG
Test: PD-seq (MBP pull-down with sequencing); 20 mM Tris-HCl pH 7.5, 100 mM NaCl, 1.5 mM MgCl2, 0.4 uM protein, 0.1 uM dsDNA library, 30 min, room temperature, amylose pull-down; high values mean tight binding
Settings: protein: recombinant; tags: His6-MBP; chain copies: 2; dsDNA, one strand shown
Procedure, shortened: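 Binding is reads-per-million enrichment of pull-down over input, with replicates pooled. It comes from 30 min room-temperature incubation in Tris pH 7.5 buffer with NaCl and MgCl2 of 0.4 µM His6-MBP-tagged, N-terminally truncated mouse FoxP3 or FoxP1 fragment from E. coli with 0.1 µM Klenow-filled degenerate double-stranded DNA library, followed by amylose resin capture, three washes and Illumina sequencing of the released DNA.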

Compared with “GATGATTGTTCTCCCAGCTGATGAATTTTTGTGTTCGAGTAAACAAATTTTCCTAATCTTTCTGTTCAAGCGCCATCTAC”, “GATGATTGTTCTCCCAGCTGATGAATTGTGTGTTTCGAGTAAACAAATTTTCCTAATCTTTCTGTTCAAGCGCCATCTAC” is lower in binding signal: 1.95 RPM ratio (pull-down/input) for the first, 1.57 RPM ratio (pull-down/input) for the second.

Going from “GATGATTGTTCTCCCAGCTGATGAATTTGTGATTTCGAGTAAACAAATTTTCCTAATCTTTCTGTTCAAGCGCCATCTAC” to “GATGATTGTTCTCCCAGCTGATGAATTCTGTGTTTCGAGTAAACAAATTTTCCTAATCTTTCTGTTCAAGCGCCATCTAC”, the binding signal falls from 1.41 RPM ratio (pull-down/input) to 1.14 RPM ratio (pull-down/input).

Going from “GATGATTGTTCTCCCAGCTGATGAATTTGTGTGTTCGAGTAAACAAATTTTCCTAATCTTTCTGTTCAAGCGCCATCTAC” to “GATGATTGTTCTCCCAGCTGATGAATTGTGTTTTTCGAGTAAACAAATTTTCCTAATCTTTCTGTTCAAGCGCCATCTAC”, the binding signal rises from 1.59 RPM ratio (pull-down/input) to 2.33 RPM ratio (pull-down/input).

Compared with “GATGATTGTTCTCCCAGCTGATGAATTTGTGTTTTCGAGTAAACAAATTTTCCTAATCTTTCTGTTCAAGCGCCATCTAC”, “GATGATTGTTCTCCCAGCTGATGAATTTTGTGTTTCGAGTAAACAAATTTTCCTAATCTTTCTGTTCAAGCGCCATCTAC” is lower in binding signal: 2.61 RPM ratio (pull-down/input) for the first, 1.58 RPM ratio (pull-down/input) for the second.

First: GATGATTGTTCTCCCAGCTGATGAATTTGTGTTCTCGAGTAAACAAATTTTCCTAATCTTTCTGTTCAAGCGCCATCTAC
Second: GATGATTGTTCTCCCAGCTGATGAATTGATAGCTTCGAGTAAACAAATTTTCCTAATCTTTCTGTTCAAGCGCCATCTAC
The binding signal of the first is higher: 1.48 RPM ratio (pull-down/input) for the first, 0.923 RPM ratio (pull-down/input) for the second.

Going from “GATGATTGTTCTCCCAGCTGATGAATTGCAATTCTCGAGTAAACAAATTTTCCTAATCTTTCTGTTCAAGCGCCATCTAC” to “GATGATTGTTCTCCCAGCTGATGAATTAAGCCTATCGAGTAAACAAATTTTCCTAATCTTTCTGTTCAAGCGCCATCTAC”, the binding signal falls from 1.38 RPM ratio (pull-down/input) to 0.873 RPM ratio (pull-down/input).

Going from “GATGATTGTTCTCCCAGCTGATGAATTCTTCCAATCGAGTAAACAAATTTTCCTAATCTTTCTGTTCAAGCGCCATCTAC” to “GATGATTGTTCTCCCAGCTGATGAATTTCTATAATCGAGTAAACAAATTTTCCTAATCTTTCTGTTCAAGCGCCATCTAC”, the binding signal rises from 0.955 RPM ratio (pull-down/input) to 1.1 RPM ratio (pull-down/input).

First: GATGATTGTTCTCCCAGCTGATGAATTCTCAACCTCGAGTAAACAAATTTTCCTAATCTTTCTGTTCAAGCGCCATCTAC
Second: GATGATTGTTCTCCCAGCTGATGAATTAATGCCGTCGAGTAAACAAATTTTCCTAATCTTTCTGTTCAAGCGCCATCTAC
The binding signal of the first is lower: 0.795 RPM ratio (pull-down/input) for the first, 1.11 RPM ratio (pull-down/input) for the second.

Going from “GATGATTGTTCTCCCAGCTGATGAATTCACCGCCTCGAGTAAACAAATTTTCCTAATCTTTCTGTTCAAGCGCCATCTAC” to “GATGATTGTTCTCCCAGCTGATGAATTGTGATCGTCGAGTAAACAAATTTTCCTAATCTTTCTGTTCAAGCGCCATCTAC”, the binding signal rises from 0.899 RPM ratio (pull-down/input) to 1.16 RPM ratio (pull-down/input).

Compared with “GATGATTGTTCTCCCAGCTGATGAATTTCTGACATCGAGTAAACAAATTTTCCTAATCTTTCTGTTCAAGCGCCATCTAC”, “GATGATTGTTCTCCCAGCTGATGAATTATTGACATCGAGTAAACAAATTTTCCTAATCTTTCTGTTCAAGCGCCATCTAC” is higher in binding signal: 0.96 RPM ratio (pull-down/input) for the first, 2 RPM ratio (pull-down/input) for the second.

Compared with “GATGATTGTTCTCCCAGCTGATGAATTGATGACATCGAGTAAACAAATTTTCCTAATCTTTCTGTTCAAGCGCCATCTAC”, “GATGATTGTTCTCCCAGCTGATGAATTGACATTATCGAGTAAACAAATTTTCCTAATCTTTCTGTTCAAGCGCCATCTAC” is higher in binding signal: 1.34 RPM ratio (pull-down/input) for the first, 1.5 RPM ratio (pull-down/input) for the second.

Compared with “GATGATTGTTCTCCCAGCTGATGAATTGTTGACATCGAGTAAACAAATTTTCCTAATCTTTCTGTTCAAGCGCCATCTAC”, “GATGATTGTTCTCCCAGCTGATGAATTTTTGACATCGAGTAAACAAATTTTCCTAATCTTTCTGTTCAAGCGCCATCTAC” is lower in binding signal: 2.54 RPM ratio (pull-down/input) for the first, 1.09 RPM ratio (pull-down/input) for the second.

Going from “GATGATTGTTCTCCCAGCTGATGAATTATTGAAATCGAGTAAACAAATTTTCCTAATCTTTCTGTTCAAGCGCCATCTAC” to “GATGATTGTTCTCCCAGCTGATGAATTGACAACATCGAGTAAACAAATTTTCCTAATCTTTCTGTTCAAGCGCCATCTAC”, the binding signal rises from 1.23 RPM ratio (pull-down/input) to 2.29 RPM ratio (pull-down/input).

First: GATGATTGTTCTCCCAGCTGATGAATTGACATAATCGAGTAAACAAATTTTCCTAATCTTTCTGTTCAAGCGCCATCTAC
Second: GATGATTGTTCTCCCAGCTGATGAATTGAACTAATCGAGTAAACAAATTTTCCTAATCTTTCTGTTCAAGCGCCATCTAC
The binding signal of the first is higher: 1.63 RPM ratio (pull-down/input) for the first, 0.992 RPM ratio (pull-down/input) for the second.

Going from “GATGATTGTTCTCCCAGCTGATGAATTACCGCGCTCGAGTAAACAAATTTTCCTAATCTTTCTGTTCAAGCGCCATCTAC” to “GATGATTGTTCTCCCAGCTGATGAATTTGATTCCTCGAGTAAACAAATTTTCCTAATCTTTCTGTTCAAGCGCCATCTAC”, the binding signal falls from 0.948 RPM ratio (pull-down/input) to 0.839 RPM ratio (pull-down/input).

In the case of “GATGATTGTTCTCCCAGCTGATGAATTCTTGGTTTCGAGTAAACAAATTTTCCTAATCTTTCTGTTCAAGCGCCATCTAC”, the binding signal is reported as 0.962 RPM ratio (pull-down/input).
